# Measured values as given in the supplement of paper PMC12340641.
# Experiments:
# [1] = biological target: IKZF1 (dCK*-IKZF1 fusion in HEK293FT) (UniProt Q13422); experiment: inhibition of IKZF1 HTRF signal (DMSO = 0%, pomalidomide 10 uM = 100%); higher = lower IKZF1 protein level; details: compound concentration: 5 uM, overnight (~20 h)
# Outline: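 After overnight treatment at 37 °C with 5 μM compound in single wells, HEK293FT cells (2000/well, 384-well) stably expressing an IKZF1 fusion were lysed for 30 min at room temperature. A commercial HTRF total-IKZF1 antibody kit was incubated with the lysate overnight, and the time-resolved FRET ratio at 665/620 nm was corrected for background. Data are given as percent inhibition of IKZF1 signal relative, on each plate, to vehicle and a reference degrader, set at 0% and 100% respectively.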
# HEK293FT dCK*-only = experiment: relative growth in counter assay (no AraC = 100%, AraC + DMSO = 0%); higher = more growth rescue independent of IKZF1; details: compound concentration: 5 uM; AraC concentration: 0.3 uM; overnight pretreatment + 4 days AraC
# Outline: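 Counter assay in HEK293FT cells expressing dCK* alone (300/well, 384-well). Cells received 5 μM compound 2 h after seeding, then after overnight at 37 °C a nucleoside suicide substrate at 0.3 μM plus medium for 4 days. On day 5, Hoechst 33342-stained nuclei were counted by imaging. Relative growth was normalised per plate to wells without suicide substrate (100%) and substrate plus vehicle (0%).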
# HEK293FT dCK*-IKZF1 = experiment: relative growth recovery (pomalidomide 10 uM = 100%, DMSO = 0%); higher = more growth rescue (IKZF1 fusion degradation); details: compound concentration: 5 uM; AraC concentration: 0.3 uM; overnight pretreatment + 4 days AraC
# Outline: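 HEK293FT cells stably expressing a dCK*-IKZF1 fusion (300/well, 384-well) received 5 μM compound 2 h after seeding. After overnight at 37 °C they received a nucleoside suicide substrate at 0.3 μM plus medium for 4 days. On day 5, Hoechst 33342-stained nuclei were counted by whole-well imaging. Growth recovery was normalised per plate to a reference degrader (100%) and vehicle (0%); values are means of duplicates run on different days.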
# IKZF1 (dCK*-IKZF1 fusion in HEK293FT), sequence (Q13422 whole entry, looked up, the tested form may be a part): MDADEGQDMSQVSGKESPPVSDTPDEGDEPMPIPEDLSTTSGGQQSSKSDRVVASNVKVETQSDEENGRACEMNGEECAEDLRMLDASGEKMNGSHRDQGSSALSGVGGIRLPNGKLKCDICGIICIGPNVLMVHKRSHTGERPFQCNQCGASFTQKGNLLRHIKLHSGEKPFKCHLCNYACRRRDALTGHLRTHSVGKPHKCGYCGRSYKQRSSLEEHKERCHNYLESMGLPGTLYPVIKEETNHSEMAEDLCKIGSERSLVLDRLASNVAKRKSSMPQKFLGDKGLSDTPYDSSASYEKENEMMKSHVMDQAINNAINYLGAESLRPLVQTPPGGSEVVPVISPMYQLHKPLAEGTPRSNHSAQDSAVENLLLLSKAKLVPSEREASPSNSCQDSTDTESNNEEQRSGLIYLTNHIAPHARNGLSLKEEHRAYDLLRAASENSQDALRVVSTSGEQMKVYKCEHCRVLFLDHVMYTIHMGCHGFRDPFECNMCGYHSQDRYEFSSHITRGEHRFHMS
SMILES,inhibition of IKZF1 HTRF signal [1] [%],relative growth in counter assay (HEK293FT dCK*-only) [%],relative growth recovery (HEK293FT dCK*-IKZF1) [%]
NCC1(CC(=O)O)CCCCC1,-1.54,-10.5,-0.56
CCO[C@H]1O[C@@H]2O[C@@]3(C)CC[C@H]4[C@H](C)CC[C@@H]([C@H]1C)[C@@]24OO3 [Artemotil],21.4,-27.3,-5.64
CO[C@H]1[C@H](O)[C@H](O[C@H]2CC[C@@]3(C=O)[C@H](CC[C@@H]4[C@@H]3CC[C@]3(C)[C@@H](C5=CC(=O)OC5)CC[C@]43O)C2)O[C@@H](C)[C@@H]1O [Peruvoside],94.1,-34.2,-12.7
C[C@@]12C(=O)OC(=O)[C@]1(C)[C@H]1CC[C@@H]2O1 [cantharidin],15.8,3.7,-4.16
Oc1cc(Cl)ccc1Oc1ccc(Cl)cc1Cl,-23.1,-4.14,-0.94
CCOc1ccccc1-n1c(C(C)N2CCN(C(=O)COc3ccc(Cl)cc3)CC2)nc2ccccc2c1=O (stereo not drawn) [Erastin],-51.3,-4.63,-1.44
O=[N+]([O-])/C=C/c1ccc2c(c1)OCO2,-44.2,-33.6,-13.1
C=C(C)CN1CC[C@]23c4c5ccc(O)c4O[C@H]2c2[nH]c4ccccc4c2C[C@@]3(O)C1C5,-30.3,-7.54,-3.3
c1ccc2c(c1)Nc1ccccc1S2,-13.2,-0.21,0.68
COc1ccc(C[C@H]2NC[C@H](O)[C@H]2OC(C)=O)cc1 [anisomycin],63.3,-34.7,-12.5
COc1cc2c(c(OC)c1OC)-c1ccc(OC)c(=O)cc1[C@@H](NC(C)=O)CC2,-16.1,-34.4,-11.6
CCC(C)[C@H]1O[C@]2(C=C[C@@H]1C)C[C@@H]1C[C@@H](C/C=C(\C)[C@@H](OC3C[C@H](OC)C(O[C@H]4C[C@H](OC)[C@@H](O)[C@H](C)O4)[C@H](C)O3)[C@@H](C)/C=C/C=C3\CO[C@@H]4[C@H](O)C(C)=C[C@@H](C(=O)O1)[C@]34O)O2 (stereo partly drawn) [ABAMECTIN (avermectin B1a shown)],-61.7,-8.1,-3.08
O=C(CCCN1CCC2(CC1)C(=O)NCN2c1ccccc1)c1ccc(F)cc1 [spiperone],-3.55,-1.41,-0.995
O=C1c2ccccc2C(=O)c2ccccc21 [anthraquinone],-34.9,0.57,-0.655
C[C@@]1(CO)[C@H](O)CC[C@@]2(C)[C@H]1CC[C@H]1C[C@@H]3C[C@@]12CC[C@]3(O)CO [Aphidicolin],-14.2,-34.1,-12.3
O=c1[nH]c2ccccc2n1CCCN1CCC(n2c(=O)[nH]c3cc(Cl)ccc32)CC1,4.83,-4.05,2.7
